From ChEMBL document CHEMBL5724796, “Tm Shift (DSF) assay results for EUbOPEN Chemogenomics Library” (2024)
Residues, ends and D or L forms follow the SMILES beside them.

Columns and labels:
Settings in all cases: Compound concentration 20.0 uM
[1] = target: Tyrosine-protein kinase ABL1 (Homo sapiens) (UniProt P00519)
[2] = target: Bromodomain-containing protein 4 (Homo sapiens) (UniProt O60885)
[3] = target: Cyclin-dependent kinase 2 (Homo sapiens) (UniProt P24941)
[4] = target: Casein kinase I isoform delta (Homo sapiens) (UniProt P48730)
[5] = target: Glycogen synthase kinase-3 beta (Homo sapiens) (UniProt P49841)
[6] = target: Mitogen-activated protein kinase 1 (Homo sapiens) (UniProt P28482)
[7] = target: T1, Aurora kinase A (Homo sapiens) (UniProt O14965)
T1 sequence (whole entry): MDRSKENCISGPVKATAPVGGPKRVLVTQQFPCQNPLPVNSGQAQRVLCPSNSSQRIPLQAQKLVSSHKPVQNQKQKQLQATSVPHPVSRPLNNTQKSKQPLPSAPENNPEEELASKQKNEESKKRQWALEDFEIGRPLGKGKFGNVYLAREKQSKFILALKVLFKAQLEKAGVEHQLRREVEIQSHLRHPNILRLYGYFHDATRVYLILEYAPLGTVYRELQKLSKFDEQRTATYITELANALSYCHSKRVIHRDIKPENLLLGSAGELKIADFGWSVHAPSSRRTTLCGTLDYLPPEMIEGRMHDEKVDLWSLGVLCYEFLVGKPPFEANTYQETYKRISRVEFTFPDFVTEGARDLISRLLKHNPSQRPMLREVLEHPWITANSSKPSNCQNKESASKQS

[8] = target: T2, Transcription intermediary factor 1-alpha (Homo sapiens) (UniProt O15164)
T2 sequence (whole entry): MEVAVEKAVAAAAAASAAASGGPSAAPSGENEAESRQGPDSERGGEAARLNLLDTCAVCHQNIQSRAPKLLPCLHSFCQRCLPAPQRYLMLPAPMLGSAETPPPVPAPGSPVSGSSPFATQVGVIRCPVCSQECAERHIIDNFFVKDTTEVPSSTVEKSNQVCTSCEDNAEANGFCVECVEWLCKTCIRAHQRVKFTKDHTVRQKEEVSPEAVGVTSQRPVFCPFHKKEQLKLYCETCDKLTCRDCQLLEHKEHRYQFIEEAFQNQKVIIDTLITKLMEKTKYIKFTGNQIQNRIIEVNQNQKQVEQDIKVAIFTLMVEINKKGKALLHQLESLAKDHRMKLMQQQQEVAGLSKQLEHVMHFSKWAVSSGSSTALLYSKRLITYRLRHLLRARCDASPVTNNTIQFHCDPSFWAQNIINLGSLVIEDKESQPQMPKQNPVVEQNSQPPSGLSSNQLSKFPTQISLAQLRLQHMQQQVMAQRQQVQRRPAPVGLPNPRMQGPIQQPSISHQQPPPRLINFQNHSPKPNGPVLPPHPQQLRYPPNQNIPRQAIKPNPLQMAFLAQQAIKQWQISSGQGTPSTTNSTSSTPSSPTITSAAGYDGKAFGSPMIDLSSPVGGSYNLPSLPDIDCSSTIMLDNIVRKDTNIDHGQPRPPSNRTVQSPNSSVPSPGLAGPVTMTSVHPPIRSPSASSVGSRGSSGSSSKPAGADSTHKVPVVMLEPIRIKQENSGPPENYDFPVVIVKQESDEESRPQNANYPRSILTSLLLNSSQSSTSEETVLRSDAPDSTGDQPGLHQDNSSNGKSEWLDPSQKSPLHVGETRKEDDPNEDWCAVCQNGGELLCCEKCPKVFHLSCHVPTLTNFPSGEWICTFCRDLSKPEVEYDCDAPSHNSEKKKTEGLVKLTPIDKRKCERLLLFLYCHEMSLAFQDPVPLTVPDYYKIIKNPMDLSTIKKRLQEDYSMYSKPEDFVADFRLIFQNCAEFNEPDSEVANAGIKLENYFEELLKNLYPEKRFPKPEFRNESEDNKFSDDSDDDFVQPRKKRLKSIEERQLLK

Sequence of Casein kinase I isoform delta (Homo sapiens) (P48730 whole entry, looked up, canonical isoform): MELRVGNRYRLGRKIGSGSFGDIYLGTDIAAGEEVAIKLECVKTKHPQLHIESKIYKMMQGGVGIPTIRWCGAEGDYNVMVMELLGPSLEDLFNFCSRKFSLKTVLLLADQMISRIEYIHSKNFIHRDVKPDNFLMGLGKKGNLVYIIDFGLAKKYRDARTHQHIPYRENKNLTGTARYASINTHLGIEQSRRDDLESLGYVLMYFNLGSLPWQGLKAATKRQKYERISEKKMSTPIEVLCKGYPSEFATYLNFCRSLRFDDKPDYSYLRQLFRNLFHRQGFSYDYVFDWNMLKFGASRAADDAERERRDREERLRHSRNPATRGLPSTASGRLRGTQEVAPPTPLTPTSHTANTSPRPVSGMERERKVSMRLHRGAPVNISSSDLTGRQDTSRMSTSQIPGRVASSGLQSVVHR
Sequence of Tyrosine-protein kinase ABL1 (Homo sapiens) (P00519 whole entry): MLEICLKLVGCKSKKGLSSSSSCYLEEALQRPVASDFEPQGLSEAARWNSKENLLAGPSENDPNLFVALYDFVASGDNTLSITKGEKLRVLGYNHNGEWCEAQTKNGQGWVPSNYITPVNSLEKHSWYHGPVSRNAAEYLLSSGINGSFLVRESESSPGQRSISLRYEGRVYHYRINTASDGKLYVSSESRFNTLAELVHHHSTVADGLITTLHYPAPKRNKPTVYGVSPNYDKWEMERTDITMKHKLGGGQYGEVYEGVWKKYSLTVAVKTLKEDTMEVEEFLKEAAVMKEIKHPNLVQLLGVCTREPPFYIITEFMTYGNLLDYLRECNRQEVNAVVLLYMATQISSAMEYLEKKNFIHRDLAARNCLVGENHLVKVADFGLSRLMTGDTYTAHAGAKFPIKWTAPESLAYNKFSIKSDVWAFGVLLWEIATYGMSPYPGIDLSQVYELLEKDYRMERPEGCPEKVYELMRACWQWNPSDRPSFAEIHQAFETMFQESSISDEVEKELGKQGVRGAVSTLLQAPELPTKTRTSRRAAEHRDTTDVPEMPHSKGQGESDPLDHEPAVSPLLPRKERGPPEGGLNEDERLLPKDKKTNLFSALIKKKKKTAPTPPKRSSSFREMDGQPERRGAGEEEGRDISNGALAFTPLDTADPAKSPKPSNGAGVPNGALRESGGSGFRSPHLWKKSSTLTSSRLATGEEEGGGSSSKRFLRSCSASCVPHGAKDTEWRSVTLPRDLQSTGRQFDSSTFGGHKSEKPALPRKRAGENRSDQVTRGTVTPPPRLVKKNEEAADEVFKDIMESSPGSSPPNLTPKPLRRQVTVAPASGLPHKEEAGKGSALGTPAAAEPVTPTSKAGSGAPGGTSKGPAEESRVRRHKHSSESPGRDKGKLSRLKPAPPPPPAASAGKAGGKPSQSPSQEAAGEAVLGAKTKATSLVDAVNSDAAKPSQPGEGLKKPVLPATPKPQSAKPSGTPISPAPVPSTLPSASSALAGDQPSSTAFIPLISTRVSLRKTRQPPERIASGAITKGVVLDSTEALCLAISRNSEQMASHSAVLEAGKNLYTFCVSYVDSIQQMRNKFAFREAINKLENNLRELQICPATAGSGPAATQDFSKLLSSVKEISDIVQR
Sequence of Mitogen-activated protein kinase 1 (Homo sapiens) (P28482 whole entry): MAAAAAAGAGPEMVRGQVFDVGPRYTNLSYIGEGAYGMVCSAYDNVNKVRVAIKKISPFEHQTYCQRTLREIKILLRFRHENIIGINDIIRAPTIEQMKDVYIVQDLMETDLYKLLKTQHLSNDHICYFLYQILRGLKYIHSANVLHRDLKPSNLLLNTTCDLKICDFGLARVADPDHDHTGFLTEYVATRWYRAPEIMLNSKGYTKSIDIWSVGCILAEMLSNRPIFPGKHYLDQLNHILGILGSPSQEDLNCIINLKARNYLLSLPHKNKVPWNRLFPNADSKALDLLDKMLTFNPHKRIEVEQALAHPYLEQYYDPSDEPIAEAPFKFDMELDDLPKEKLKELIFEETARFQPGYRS
Sequence of Glycogen synthase kinase-3 beta (Homo sapiens) (P49841 whole entry, looked up): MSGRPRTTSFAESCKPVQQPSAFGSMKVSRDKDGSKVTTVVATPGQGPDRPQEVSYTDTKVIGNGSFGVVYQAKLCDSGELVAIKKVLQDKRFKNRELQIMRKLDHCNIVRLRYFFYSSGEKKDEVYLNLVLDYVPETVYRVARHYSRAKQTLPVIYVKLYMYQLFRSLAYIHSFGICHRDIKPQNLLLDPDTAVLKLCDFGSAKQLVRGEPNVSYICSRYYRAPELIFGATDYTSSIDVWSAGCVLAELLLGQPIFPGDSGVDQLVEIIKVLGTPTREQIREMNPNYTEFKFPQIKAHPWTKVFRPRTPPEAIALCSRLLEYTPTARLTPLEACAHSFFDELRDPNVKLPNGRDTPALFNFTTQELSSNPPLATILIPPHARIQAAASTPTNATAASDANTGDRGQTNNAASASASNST

| Structure (SMILES) | ΔTm [1] [°C] | ΔTm [2] [°C] | ΔTm [3] [°C] | ΔTm [4] [°C] | ΔTm [5] [°C] | ΔTm [6] [°C] | ΔTm [7] [°C] | ΔTm [8] [°C] |
| --- | --- | --- | --- | --- | --- | --- | --- | --- |
| CCc1ccccc1NC(=O)CSC(=O)NNC(=O)[C@H](Cc1c[nH]c2ccccc12)NC(=O)OC(C)(C)C | 1.95 | -0.97 | -0.07 | 0.05 | 4.75 | -10.2 | 3.62 | 5.76 |
| CCCC(NC(=O)C(CC(C)C)NC(=O)OCc1ccccc1)C(=O)C(=O)NCc1ccccn1 (racemic) | 0.33 | -1.67 | -0.66 | 0.03 | -0.68 | -0.49 | -1.04 | -0.95 |
| CCCN(CCC)c1ccc(C=O)cc1Br | 0.01 | -2.88 | -0.15 | -0.24 | -0.05 | 0.17 | -2.25 | -0.42 |
| O=C(N(CCc1ccccc1)C1CCCCC1)n1ncc(-c2ccc(OC(F)(F)F)cc2)n1 | -0.68 | -2.75 | 0.18 | 0.03 | -3.35 | 0.11 | -1.75 | 0.14 |
| CC(C)N(C(=O)c1cc(F)ccc1Oc1cncnc1N1CC2(CCN(C[C@H]3CC[C@H](NS(C)(=O)=O)CC3)CC2)C1)C(C)C | 0.57 | -1.5 | 0.13 | -0.36 | -0.7 | 0.13 | -2.37 | 0.16 |
| CCc1c(-c2ccccc2)c(-c2ccccc2)nn1-c1ccccc1-c1cccc(OCC(=O)O)c1 | -0.2 | -8.88 | -1.12 | -2.01 | 0 | -0.5 | -3.9 | -3.28 |
| CN1CCN(c2nc(-c3ccc(C(=O)NC4(C(=O)NCC#N)CCCCC4)cc3)cs2)CC1 | 0.26 | -0.96 | 0.12 | -0.06 | -0.33 | -1.88 | -0.41 | -0.66 |
| CN(CCC(Oc1ccc(-c2ccccc2)cc1)c1ccc(F)cc1)CC(=O)O (configuration not stated) | 0.52 | 2.4 | 1.59 | -0.12 | -0.74 | 0.42 | -1.88 | -0.18 |
| O=C(c1cc(Cl)c(O)c(Cl)c1)N1CS(=O)(=O)c2ccccc21 | 0.71 | -0.92 | 0.15 | -0.26 | 0.51 | 0.24 | -2.22 | -0.84 |
| CC(C)Nc1cc(-c2c[nH]c(C(=O)N[C@H](CO)c3cccc(Cl)c3)c2)c(Cl)cn1 | 1.43 | 6.89 | 8.63 | 0.57 | 14.2 | -1.26 | 13.7 | 0.98 |
| CCC[C@H]1CNCc2c1[nH]c(=O)c(C#N)c2N1CCC2(CC1)CC2 | 0.01 | -1.65 | -0.06 | 0.15 | -0.31 | -0.08 | -0.93 | -1.34 |
| O=C(Nc1ccccc1C(=O)O)c1cc(S(=O)(=O)c2ccccc2)ccc1Cl | 0.57 | -2.4 | 0.28 | -0.33 | 0.26 | 0.08 | -2.26 | 1.1 |
| CC(=O)Nc1ccc(-c2cc(-c3ccccc3)nc3cc(C(=O)NCCCn4ccnc4)nn23)cc1 | 0.52 | 1.46 | -0.15 | 1.15 | -0.59 | 0.9 | -0.25 | -2.15 |
| COc1cc2c(cc1-c1c(C)noc1C)[nH]c1nc(C)nc(Nc3cc(C4CC4)nn3C)c12 | 0.79 | 14.9 | -0.63 | -0.39 | 0.26 | 0.59 | -0.72 | 0.66 |
| Cn1c(=O)cc(N2CCC[C@@H](N)C2)n(Cc2cc(F)ccc2C#N)c1=O | 0.09 | -1.94 | 0.46 | -0.06 | -0.59 | 0.52 | -0.72 | 0.97 |
| O=C(c1ccc2[nH]ccc2c1)N1CCN(S(=O)(=O)c2ccc3[nH]c(=O)oc3c2)CC1 | 0.69 | -2.8 | -0.68 | 0.15 | 0 | 0.48 | -1.69 | -0.16 |
| COC(=O)[C@H]1[C@H]2C[C@@H]3c4[nH]c5cc(OC)ccc5c4CCN3C[C@H]2C[C@@H](OC(=O)c2cc(OC)c(OC)c(OC)c2)[C@@H]1OC | 0.21 | -0.12 | 0.11 | -0.26 | -0.54 | 0.12 | -0.63 | -0.4 |
| O=C1Nc2ccccc2C2(CCN(CC(Cc3ccccc3)Nc3nc4ccc(F)cc4s3)CC2)N1 (configuration not stated) | 0.77 | -4.21 | -0.52 | -0.49 | -1.4 | -0.14 | -2.22 | 0.18 |
| O=C(O)C1=CCCN(CCON=C(c2ccccc2)c2ccccc2)C1 | 0.08 | -0.61 | 0.73 | -0.14 | 0 | 0.02 | -1.31 | 1.41 |
| O=[N+]([O-])c1c(Nc2cc(F)cc(Cl)c2)ccc2nonc12 | 0.44 | -2.93 | 0.03 | -0.44 | -0.33 | 0.07 | -2.49 | -0.26 |

| Structure (SMILES) | ΔTm [1] [°C] | ΔTm [2] [°C] | ΔTm [3] [°C] | ΔTm [4] [°C] | ΔTm [5] [°C] | ΔTm [6] [°C] | ΔTm [7] [°C] | ΔTm [8] [°C] |
| --- | --- | --- | --- | --- | --- | --- | --- | --- |
| CN(C)CCCN(CC[C@H](N)C(=O)O)C[C@H]1O[C@@H](n2cnc3c(N)ncnc32)[C@H](O)[C@@H]1O | 0.32 | -2.2 | -0.1 | 0.02 | -1.16 | 0.04 | -0.74 | -1.49 |
| NC(=O)c1cc(F)cc2c1C(=O)N(C1CCN(C3CCC(F)(F)CC3)CC1)C2 | 0 | -1.47 | 0.02 | 0.25 | -0.85 | 0.19 | -1.86 | 1.35 |
| COc1ccc(OC)c(-c2nnc3n2N=C(c2ccc(OC)c(OC)c2)CS3)c1 | 0.21 | 2.23 | -0.04 | -0.07 | -1.12 | 0.55 | -1.28 | 1.86 |
| COc1ncc(C)cc1CC[C@@](O)(CC(=O)O)C(=O)O | 0.5 | -1.94 | 0.22 | -0.36 | 0.4 | 0.35 | -1.39 | -0.23 |
| O=C(NC[C@H](O)CN1CCc2ccccc2C1)c1cc(NC2COC2)ncn1 | 0.58 | -1.3 | 0.75 | 0.5 | -0.25 | 0.04 | -0.01 | -0.84 |
| CCOc1ccc2nc(-c3cccc(OCC(=O)NC(C)C)c3)nc(Nc3ccc(-c4cn[nH]c4)cc3)c2c1 | 0.09 | -0.68 | 0.3 | -1.4 | -0.35 | -2.16 | 0 | 0 |
| CC(C)(C)c1ccc(S(=O)(=O)NCc2ccc(C(=O)Nc3cccnc3)cc2)cc1 | 0.45 | -2.48 | -0.13 | -0.13 | -1.45 | 0.7 | -2.1 | 0.99 |
| CC(=O)N[C@H](C(=O)N[C@@H](CC(=O)O)C(=O)N[C@H](C(=O)N[C@@H](C)C(=O)N[C@H](C=O)CC(=O)O)C(C)C)C(C)C (Ac-VDVAD-aldehyde) | 0.62 | -2.7 | -0.17 | -0.1 | 0.07 | 0 | -1.39 | -0.67 |
| Cc1[nH]c2c(N3CCO[C@H](CO)C3)c(C#N)c(C(F)(F)F)nc2c1Cl | 0.59 | -1.62 | 1.92 | 0.2 | 1.93 | 1.85 | -1.95 | -1.25 |
| COc1cc(Nc2ncc(F)c(Nc3ccc4c(n3)N(COP(=O)(O)O)C(=O)C(C)(C)O4)n2)cc(OC)c1OC | 2.78 | 0.11 | 5.51 | 0.24 | -0.66 | -0.75 | 13.3 | -1.96 |
| CNC(=O)O[C@H]1COc2ccc(N3CCN(C4COC4)CC3)cc2[C@@H]1NC(=O)c1ccc(F)cc1 | 0.28 | -1.16 | -0.66 | 0.03 | -0.56 | -1.19 | -1.61 | -0.51 |
| N[C@@H](CC(=O)Nc1ccc(Oc2cc(F)c(F)cc2Br)cc1)C(=O)O | 0.75 | -3.05 | -0.04 | 0.11 | -0.55 | 0.24 | -2.19 | 0.54 |
| CC(C)(C)c1ccc(CN(C(=O)CN(Cc2c(F)c(F)c(F)c(F)c2F)S(=O)(=O)c2ccc(F)cc2)c2ccc(C(=O)NO)cc2)cc1 | 1.56 | 8.81 | 9.04 | -5.74 | 14.4 | -2.29 | 9.93 | 0 |
| COc1cc(C(=O)N2C[C@H](N)CC[C@@H]2C)cc2nc(-c3cc4cccnc4n3CC3CC3)n(C)c12 | 0.14 | 0.61 | 0.15 | -0.38 | -1.31 | -0.7 | -1.15 | 0.53 |
| CNCCN(C)Cc1cn[nH]c1-c1ccc(OC2CC(OCCC3CCOCC3)C2)cc1 (configuration not stated) | 0.66 | -1.82 | 0.43 | 0.19 | -0.94 | 0.05 | -0.58 | -1.33 |
| CCOCC1(COCC)CCC(c2n[nH]cc2CN(C)CCNC)CC1 | 0.58 | -1.39 | -0.06 | 0.56 | -1.08 | 0.33 | -0.08 | -1.29 |
| Cc1c(NC(=O)c2cc(C(N)=O)nc3cc(F)ccc23)c(C(F)(F)F)nn1Cc1ccc(C#N)cc1 | 0.61 | -2.09 | 0.06 | 0.03 | 0.78 | 0.34 | -2.13 | 1.34 |
| NS(=O)(=O)c1cc(-c2nnn[nH]2)c(NCc2cccs2)cc1Cl | 0.69 | -1.05 | 1.03 | 0.19 | 1.34 | 0.84 | -1.94 | 0 |
| NC(=O)[C@H]1CCCCc2c1[nH]c1ccc(Cl)cc21 | 1.15 | -1.22 | 0.22 | 0.38 | 0.6 | -0.5 | 1.7 | 0.16 |
